According to PubChem BioAssay (EPA / NIEHS):
Inconclusive results are not listed. Calls of active or inactive are those of the source. The calls were made as follows: active = hit-call score of the fitted dose curve at least 0.9, where 1 is the maximum; inconclusive = response in the unintended direction; inactive = score below 0.9.

Columns and labels:
[1] = target: human Neurokinin, NK2 Receptor, TACR2 (gene 6865) (UniProt P21452); test: NVS_GPCR_hNK2: NovaScreen (NVS) G Protein-Coupled Receptor Assay for human Neurokinin, NK2 Receptor (AID 2283278);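 also: actives reduce bound radioligand signal relative to DMSO baseline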
In short: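 Radioligand binding on membranes from CHO cells expressing receptor, filter-based scintillation read 4 h after dosing. Initial duplicate screen at 25 uM, actives in concentration series; loss of signal versus DMSO.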

[2] = target: human Leukotriene B4 Receptor 1 (LTB4-BLT1), LTB4R (gene 1241) (UniProt Q15722); test: NVS_GPCR_hLTB4_BLT1: NovaScreen (NVS) G Protein-Coupled Receptor Assay for human Leukotriene B4 Receptor 1 (LTB4-BLT1) (AID 2283271)
In short: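 Radioligand displacement binding on receptor extracted from human neutrophils, cell-free, 1 h after dosing; filter-based scintillation counting. Primary screen in duplicate at 25 uM, actives retested in concentration-response up to 50 uM; loss of signal versus DMSO.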

[3] = target: Muscarinic acetylcholine receptor M3 (Homo sapiens) (UniProt P20309); test: NVS_GPCR_hM3: NovaScreen (NVS) G Protein-Coupled Receptor Assay for human Muscarinic, M3 Receptor (AID 2283272)
In short: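 Radioligand displacement binding on human M3 receptor in CHO-derived membranes, 1 h incubation, filter-based scintillation counting. Primary screen in duplicate at 25 uM; actives followed up in concentration series; loss of signal versus DMSO.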

[4] = target: Muscarinic acetylcholine receptor M2 (Homo sapiens) (UniProt P08172); test: NVS_GPCR_hM2: NovaScreen (NVS) G Protein-Coupled Receptor Assay for human Muscarinic, M2 Receptor (AID 2283273)
In short: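 CHO membrane prep, radioligand + test compound, 1 h; filtration, scintillation count. Screen 25 uM duplicate → conc. series for actives. Readout: decrease in binding vs DMSO control.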

[5] = target: human Muscarinic, M4 Receptor, CHRM4 (gene 1132) (UniProt P08173); test: NVS_GPCR_hM4: NovaScreen (NVS) G Protein-Coupled Receptor Assay for human Muscarinic, M4 Receptor (AID 2283274)
In short: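 Cell-free radioligand displacement using CHO-derived human M4 receptor protein, 1 h after dosing; bound radioactivity by filtration and scintillation counting. Primary screen single 25 uM duplicate, actives followed in concentration series.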

[6] = target: human Adrenergic, Beta 3 Receptor (Adrb3), ADRB3 (gene 155) (UniProt P13945); test: NVS_GPCR_hAdrb3: NovaScreen (NVS) G Protein-Coupled Receptor Assay for human Adrenergic, Beta 3 Receptor (Adrb3) (AID 2283262)
In short: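 Membranes from SK-N-MC cells pretreated with isoproterenol and 8-bromo-cAMP were used in a radioligand competitive displacement binding assay. Binding was read by filter-based scintillation counting 1 hour after dosing. Primary screening was in duplicate at 25 uM, with concentration series in follow-up.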

[7] = target: human Dopamine Receptor D4.4 (DRD4.4), DRD4 (gene 1815) (UniProt P21917); test: NVS_GPCR_hDRD4.4: NovaScreen (NVS) G Protein-Coupled Receptor Assay for human Dopamine Receptor D4.4 (DRD4.4) (AID 2283264)
In short: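 Radioligand displacement on human DRD4.4 from CHO-derived membranes, 1 hour incubation, bound counts read by filtration and scintillation. Primary screen in duplicate at 25 uM; actives followed up in concentration series.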

[8] = target: human Dopamine Receptor D2 (DRD2), DRD2 (gene 1813) (UniProt P14416); test: NVS_GPCR_hDRD2s: NovaScreen (NVS) G Protein-Coupled Receptor Assay for human Dopamine Receptor D2 (DRD2) (AID 2283266)
In short: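 Radioligand displacement used human DRD2 membranes extracted from CHO cells and was read by filter-based scintillation counting after 1.5 hours. Primary screening was in duplicate at 25 uM. Loss of signal versus DMSO was fitted, with concentration series in follow-up.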

[9] = target: human Histamine 1 Receptor (H1), HRH1 (gene 3269) (UniProt P35367); test: NVS_GPCR_hH1: NovaScreen (NVS) G Protein-Coupled Receptor Assay for human Histamine 1 Receptor (H1) (AID 2283268)
In short: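 Cell-free radioligand displacement at human H1 receptor, 1 h, filter scintillation counting; primary screen 25 uM in duplicate, hits in concentration series; loss of binding fitted vs DMSO.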

[10] = target: D(1A) dopamine receptor (Homo sapiens) (UniProt P21728); test: NVS_GPCR_hDRD1: NovaScreen (NVS) G Protein-Coupled Receptor Assay for human Dopamine Receptor D1 (DRD1) (AID 2283269)
In short: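 Radioligand displacement binding on membranes/protein extracted from HEK293 expressing human D1, cell-free; read 1 h after dosing by filter-based scintillation counting. Primary screen in duplicate at 25 uM, actives followed up in concentration series; signal loss versus DMSO baseline.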

[11] = target: Muscarinic acetylcholine receptor M1 (Homo sapiens) (UniProt P11229); test: NVS_GPCR_hM1: NovaScreen (NVS) G Protein-Coupled Receptor Assay for human Muscarinic, M1 Receptor (AID 2283270)
In short: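 Cell-free radioligand displacement using membrane protein extracted from CHO cells, read by filter-based scintillation counting 1 h after dosing. Loss of bound signal fitted versus DMSO; primary screen single concentration 25 uM in duplicate, actives followed by concentration series.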

[12] = target: human Thromboxane A2 Receptor (TXA2), TBXA2R (gene 6915) (UniProt P21731); test: NVS_GPCR_hTXA2: NovaScreen (NVS) G Protein-Coupled Receptor Assay for human Thromboxane A2 Receptor (TXA2) (AID 2283282);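 also: actives reduce bound radioligand signal relative to DMSO baseline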
In short: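 Cell-free radioligand binding on membrane protein from human platelets; radioligand displacement read by filter-based scintillation counting after 1 h. Primary screen in duplicate at 25 uM, actives then run in concentration series; loss of signal versus DMSO.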

[13] = target: human Endothelin Receptor Type A (ETA), EDNRA (gene 1909) (UniProt P25101); test: NVS_GPCR_hETA: NovaScreen (NVS) G Protein-Coupled Receptor Assay for human Endothelin Receptor Type A (ETA) (AID 2283265)
In short: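 Cell-free radioligand displacement using SH-SY5Y-derived protein, 3 h incubation, filter-based scintillation counting. Primary screen in duplicate at 25 uM; actives then run in concentration-response up to 50 uM; loss of binding fitted versus DMSO.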

[14] = target: human Endothelin Receptor Type B (ETB), EDNRB (gene 1910) (UniProt P24530); test: NVS_GPCR_hETB: NovaScreen (NVS) G Protein-Coupled Receptor Assay for human Endothelin Receptor Type B (ETB) (AID 2283267)
In short: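 Human astrocytoma cell membranes; radioligand competitive binding read by filter scintillation counting 4 hours after dosing. Single-concentration duplicate screen at 25 uM, then singleton concentration-response up to 50 uM; loss of signal versus DMSO.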

Measured: AC50

Sequence of human Muscarinic, M4 Receptor, CHRM4 (gene 1132) (P08173 whole entry, looked up): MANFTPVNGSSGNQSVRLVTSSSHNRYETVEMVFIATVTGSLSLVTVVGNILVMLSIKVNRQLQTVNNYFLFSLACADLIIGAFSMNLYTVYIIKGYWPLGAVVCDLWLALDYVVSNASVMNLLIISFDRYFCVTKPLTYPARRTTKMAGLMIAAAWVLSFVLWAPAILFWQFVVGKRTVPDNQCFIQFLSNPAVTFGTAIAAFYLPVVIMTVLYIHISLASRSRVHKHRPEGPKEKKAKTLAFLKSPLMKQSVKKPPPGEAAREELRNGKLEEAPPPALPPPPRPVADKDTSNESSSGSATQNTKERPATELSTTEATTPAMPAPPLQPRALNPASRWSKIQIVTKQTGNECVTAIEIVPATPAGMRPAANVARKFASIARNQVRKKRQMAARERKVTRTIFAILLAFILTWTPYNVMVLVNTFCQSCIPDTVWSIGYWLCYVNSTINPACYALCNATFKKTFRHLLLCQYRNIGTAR
Sequence of Muscarinic acetylcholine receptor M1 (Homo sapiens) (P11229 whole entry, looked up): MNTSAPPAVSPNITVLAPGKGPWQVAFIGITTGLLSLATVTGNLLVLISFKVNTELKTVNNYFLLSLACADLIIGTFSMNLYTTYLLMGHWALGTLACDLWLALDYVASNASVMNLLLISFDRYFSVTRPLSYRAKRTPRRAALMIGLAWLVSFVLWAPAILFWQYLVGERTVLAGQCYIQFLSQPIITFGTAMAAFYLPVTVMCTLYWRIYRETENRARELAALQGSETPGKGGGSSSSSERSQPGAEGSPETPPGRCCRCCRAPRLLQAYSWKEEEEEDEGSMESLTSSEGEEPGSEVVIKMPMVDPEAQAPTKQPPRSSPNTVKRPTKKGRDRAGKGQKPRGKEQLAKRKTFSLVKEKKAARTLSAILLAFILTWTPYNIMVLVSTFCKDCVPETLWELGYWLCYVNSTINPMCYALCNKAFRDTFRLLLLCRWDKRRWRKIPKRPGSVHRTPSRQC
Sequence of human Dopamine Receptor D2 (DRD2), DRD2 (gene 1813) (P14416 whole entry, looked up): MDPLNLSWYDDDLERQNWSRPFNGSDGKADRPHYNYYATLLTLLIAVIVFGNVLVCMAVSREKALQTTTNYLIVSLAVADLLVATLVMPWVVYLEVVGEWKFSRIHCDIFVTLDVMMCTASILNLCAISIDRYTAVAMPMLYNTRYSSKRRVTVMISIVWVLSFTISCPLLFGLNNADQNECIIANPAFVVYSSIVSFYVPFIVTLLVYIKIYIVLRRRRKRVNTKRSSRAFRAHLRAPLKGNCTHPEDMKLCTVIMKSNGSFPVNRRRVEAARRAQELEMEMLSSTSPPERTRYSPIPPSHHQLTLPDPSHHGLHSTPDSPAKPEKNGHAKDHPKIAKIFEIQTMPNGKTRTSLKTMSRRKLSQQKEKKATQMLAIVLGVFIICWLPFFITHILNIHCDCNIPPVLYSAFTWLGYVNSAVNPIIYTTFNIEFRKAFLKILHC
Sequence of human Histamine 1 Receptor (H1), HRH1 (gene 3269) (P35367 whole entry, looked up): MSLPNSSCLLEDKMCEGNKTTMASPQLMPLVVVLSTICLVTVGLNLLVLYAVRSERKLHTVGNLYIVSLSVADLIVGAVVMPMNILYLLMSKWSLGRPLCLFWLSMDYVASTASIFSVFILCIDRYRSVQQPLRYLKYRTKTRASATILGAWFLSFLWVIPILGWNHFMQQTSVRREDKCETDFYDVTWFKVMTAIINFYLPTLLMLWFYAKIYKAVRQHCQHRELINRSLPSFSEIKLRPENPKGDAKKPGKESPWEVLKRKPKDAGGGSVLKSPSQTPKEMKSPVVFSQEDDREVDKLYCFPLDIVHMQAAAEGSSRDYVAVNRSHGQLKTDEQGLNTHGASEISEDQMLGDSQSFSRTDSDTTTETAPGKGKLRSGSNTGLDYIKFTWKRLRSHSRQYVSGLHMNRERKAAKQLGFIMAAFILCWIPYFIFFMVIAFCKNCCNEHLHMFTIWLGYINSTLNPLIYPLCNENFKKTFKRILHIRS
Sequence of D(1A) dopamine receptor (Homo sapiens) (P21728 whole entry, looked up): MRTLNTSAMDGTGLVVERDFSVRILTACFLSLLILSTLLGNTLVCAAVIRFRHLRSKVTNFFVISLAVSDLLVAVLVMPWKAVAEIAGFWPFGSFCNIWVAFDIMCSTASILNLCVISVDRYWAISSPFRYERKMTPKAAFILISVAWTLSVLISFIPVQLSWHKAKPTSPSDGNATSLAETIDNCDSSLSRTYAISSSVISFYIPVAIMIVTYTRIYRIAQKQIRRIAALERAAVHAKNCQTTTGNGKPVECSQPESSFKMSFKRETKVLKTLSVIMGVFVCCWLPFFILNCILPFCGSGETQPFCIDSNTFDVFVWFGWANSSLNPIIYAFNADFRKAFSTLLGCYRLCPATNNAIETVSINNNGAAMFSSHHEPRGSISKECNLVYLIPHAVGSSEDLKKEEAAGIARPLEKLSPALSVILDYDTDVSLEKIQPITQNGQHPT
Sequence of human Neurokinin, NK2 Receptor, TACR2 (gene 6865) (P21452 whole entry, looked up): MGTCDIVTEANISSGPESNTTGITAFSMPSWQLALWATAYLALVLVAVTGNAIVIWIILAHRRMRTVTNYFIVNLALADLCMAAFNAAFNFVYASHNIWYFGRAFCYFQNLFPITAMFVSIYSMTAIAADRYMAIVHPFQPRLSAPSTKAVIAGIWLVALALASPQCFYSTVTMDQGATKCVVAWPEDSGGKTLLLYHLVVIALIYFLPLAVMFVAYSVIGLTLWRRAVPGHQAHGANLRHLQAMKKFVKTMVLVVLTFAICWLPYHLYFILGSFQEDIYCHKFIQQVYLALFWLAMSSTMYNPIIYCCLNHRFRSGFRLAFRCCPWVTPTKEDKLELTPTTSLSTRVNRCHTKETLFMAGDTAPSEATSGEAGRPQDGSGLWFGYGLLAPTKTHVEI
Sequence of Muscarinic acetylcholine receptor M3 (Homo sapiens) (P20309 whole entry, looked up): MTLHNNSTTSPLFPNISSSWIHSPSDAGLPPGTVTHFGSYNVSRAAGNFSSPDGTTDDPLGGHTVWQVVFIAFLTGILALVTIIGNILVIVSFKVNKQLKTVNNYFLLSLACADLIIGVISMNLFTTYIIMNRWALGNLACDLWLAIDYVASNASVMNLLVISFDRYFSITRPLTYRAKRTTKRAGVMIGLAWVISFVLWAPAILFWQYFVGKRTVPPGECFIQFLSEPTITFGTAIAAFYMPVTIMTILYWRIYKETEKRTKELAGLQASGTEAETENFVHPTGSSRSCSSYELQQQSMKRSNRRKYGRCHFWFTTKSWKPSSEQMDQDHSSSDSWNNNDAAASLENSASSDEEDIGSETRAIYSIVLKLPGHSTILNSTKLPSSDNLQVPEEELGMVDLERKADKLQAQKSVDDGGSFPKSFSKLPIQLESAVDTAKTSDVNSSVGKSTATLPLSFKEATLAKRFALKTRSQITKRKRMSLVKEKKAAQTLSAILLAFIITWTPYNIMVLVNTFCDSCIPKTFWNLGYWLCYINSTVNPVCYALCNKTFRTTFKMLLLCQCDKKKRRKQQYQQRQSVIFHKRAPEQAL
Sequence of human Dopamine Receptor D4.4 (DRD4.4), DRD4 (gene 1815) (P21917 whole entry, looked up): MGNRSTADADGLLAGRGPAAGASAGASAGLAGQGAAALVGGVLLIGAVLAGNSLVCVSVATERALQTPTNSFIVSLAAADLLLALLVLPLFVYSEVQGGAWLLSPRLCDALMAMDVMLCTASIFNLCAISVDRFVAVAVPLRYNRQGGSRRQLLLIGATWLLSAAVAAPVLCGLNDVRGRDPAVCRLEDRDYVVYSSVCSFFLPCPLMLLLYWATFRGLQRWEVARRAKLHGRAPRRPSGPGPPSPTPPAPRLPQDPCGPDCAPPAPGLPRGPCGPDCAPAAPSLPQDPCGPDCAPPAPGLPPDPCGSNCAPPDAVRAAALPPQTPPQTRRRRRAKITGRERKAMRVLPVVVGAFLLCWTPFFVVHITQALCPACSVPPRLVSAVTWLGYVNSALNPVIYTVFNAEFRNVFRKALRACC
Sequence of Muscarinic acetylcholine receptor M2 (Homo sapiens) (P08172 whole entry, looked up): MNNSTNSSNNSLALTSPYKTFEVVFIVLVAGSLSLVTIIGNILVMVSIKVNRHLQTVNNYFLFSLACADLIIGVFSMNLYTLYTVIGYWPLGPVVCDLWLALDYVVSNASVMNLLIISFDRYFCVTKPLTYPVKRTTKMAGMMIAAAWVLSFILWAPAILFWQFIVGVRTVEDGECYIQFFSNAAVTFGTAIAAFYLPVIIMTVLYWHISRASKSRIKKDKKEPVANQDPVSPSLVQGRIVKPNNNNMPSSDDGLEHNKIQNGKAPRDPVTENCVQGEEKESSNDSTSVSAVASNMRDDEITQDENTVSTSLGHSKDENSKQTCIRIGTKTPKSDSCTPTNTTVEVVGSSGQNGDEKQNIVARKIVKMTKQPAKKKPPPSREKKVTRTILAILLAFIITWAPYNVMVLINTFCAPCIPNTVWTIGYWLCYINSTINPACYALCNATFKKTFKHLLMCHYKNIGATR
Sequence of human Adrenergic, Beta 3 Receptor (Adrb3), ADRB3 (gene 155) (P13945 whole entry, looked up): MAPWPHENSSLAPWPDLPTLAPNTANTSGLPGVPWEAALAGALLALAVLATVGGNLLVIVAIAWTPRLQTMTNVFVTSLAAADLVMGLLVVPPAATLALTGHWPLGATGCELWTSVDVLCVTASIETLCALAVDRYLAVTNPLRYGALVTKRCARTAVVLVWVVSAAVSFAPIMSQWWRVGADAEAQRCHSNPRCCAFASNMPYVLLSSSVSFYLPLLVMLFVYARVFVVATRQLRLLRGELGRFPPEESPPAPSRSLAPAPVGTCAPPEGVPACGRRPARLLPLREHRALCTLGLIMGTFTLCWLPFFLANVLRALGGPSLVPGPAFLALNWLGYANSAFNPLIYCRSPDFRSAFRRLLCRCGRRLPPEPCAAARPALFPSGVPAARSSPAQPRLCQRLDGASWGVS
Sequence of human Leukotriene B4 Receptor 1 (LTB4-BLT1), LTB4R (gene 1241) (Q15722 whole entry, looked up): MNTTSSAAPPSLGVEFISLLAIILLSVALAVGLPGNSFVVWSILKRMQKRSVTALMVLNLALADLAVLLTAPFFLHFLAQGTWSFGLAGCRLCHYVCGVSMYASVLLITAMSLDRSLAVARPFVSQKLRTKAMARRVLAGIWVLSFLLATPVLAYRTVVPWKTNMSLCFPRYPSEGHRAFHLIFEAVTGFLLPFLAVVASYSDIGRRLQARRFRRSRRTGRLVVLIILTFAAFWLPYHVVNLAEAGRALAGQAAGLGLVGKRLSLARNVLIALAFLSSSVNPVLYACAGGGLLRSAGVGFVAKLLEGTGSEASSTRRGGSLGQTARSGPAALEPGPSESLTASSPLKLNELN

CC(C)=CCCC(C)=CC=O
inactive: [1]

CCN(C(=O)c1cc(C)cc(OC[C@H](C)Nc2ccncc2)c1)C(C)C
active: [2] 5.9 µM | [3] 16.9 µM | [4] 10.6 µM | [5] 11.3 µM

CCOC(=O)c1ccc(C2CCC(NC[C@H](O)COc3ccc(O)c(NS(C)(=O)=O)c3)CC2)cc1 (stereo partly drawn)
active: [6] 7.77 µM | [7] 11.3 µM | [8] 0.0174 µM | [9] 18.6 µM | [10] 21.9 µM | [11] 12.7 µM | [3] 18 µM | [4] 4.31 µM | [5] 11.9 µM | [1] 5.98 µM

COc1ccc2sc(C(=O)Nc3nnn[nH]3)c(OC(C)C)c2c1
active: [12] 0.187 µM

CCOC(=O)COc1ccc2c(c1)CC(NCC(O)c1cccc(Cl)c1)CC2 (stereo not drawn)
active: [6] 17.9 µM | [7] 22.9 µM | [8] 2.33 µM | [9] 20.1 µM | [10] 22.9 µM | [11] 4.73 µM | [3] 3.78 µM | [4] 3.68 µM | [5] 1.92 µM | [1] 21.7 µM
inactive: [13]

Nc1ccc(Nc2ccccc2)cc1
active: [13] 6.53 µM | [10] 17.6 µM | [3] 25 µM | [4] 25 µM | [5] 16.6 µM

Cn1c(=O)cc(Oc2ccc(F)cc2F)c2cnc(NCC(C)(C)O)nc21
active: [9] 6.95 µM
inactive: [1]

Cc1[nH]cnc1C[C@H]1CCc2c(C)c3ccccc3n2C1=O
active: [7] 18.4 µM | [8] 0.979 µM | [9] 4.88 µM | [3] 15.5 µM
inactive: [14] | [11] | [2] | [5] | [1]
